Compound activity: PubChem, several laboratories
Compounds with a hit are over-represented: about 4.6% of the library has one in this group of screens.
HIF-2a inh – HIF-2a inhibition; 786-0 RCC cells HIF-2a reporter, luciferase luminescence, overnight; inhibition, % at 18.8 µM; actives 0.72% (n = 360,000); AID 624352;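 active = inhibition of the luminescence signal of 40% or more relative to plate controls, in a single-dose primary screen at 18.75 µM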
CF NFkB inh – blocks PAF-induced NF-kB reporter in cystic fibrosis cells. KKLEB NF-kB-GFP reporter, GFP fluorescence overnight. inhibition, % at 5 µM. actives 0.86% (n = 360,000);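 active = at least 50% inhibition at 5 µM, scaled per plate between neutral and stimulator controls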;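 note: PAF is a Pseudomonas aeruginosa culture filtrate used as stimulus; plate controls were PAF-stimulated DMSO wells for no effect and unstimulated DMSO wells for full effect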
ABHD5-PLIN5 inh – ABHD5-PLIN5 protein interaction inhibition. Split G. princeps luciferase complementation, luminescence, 4 h. AID 602281. actives 0.78% (n = 360,000). Q00G26+Q8WTS1. inhibition, % at 4 µM;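 active = inhibition above the mean inhibition across every tested compound plus 3 SD, cut at about 22% in these data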;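 note: 0% = DMSO only wells and the 100% control is not disclosed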
Target sequence (Q00G26 whole entry, looked up): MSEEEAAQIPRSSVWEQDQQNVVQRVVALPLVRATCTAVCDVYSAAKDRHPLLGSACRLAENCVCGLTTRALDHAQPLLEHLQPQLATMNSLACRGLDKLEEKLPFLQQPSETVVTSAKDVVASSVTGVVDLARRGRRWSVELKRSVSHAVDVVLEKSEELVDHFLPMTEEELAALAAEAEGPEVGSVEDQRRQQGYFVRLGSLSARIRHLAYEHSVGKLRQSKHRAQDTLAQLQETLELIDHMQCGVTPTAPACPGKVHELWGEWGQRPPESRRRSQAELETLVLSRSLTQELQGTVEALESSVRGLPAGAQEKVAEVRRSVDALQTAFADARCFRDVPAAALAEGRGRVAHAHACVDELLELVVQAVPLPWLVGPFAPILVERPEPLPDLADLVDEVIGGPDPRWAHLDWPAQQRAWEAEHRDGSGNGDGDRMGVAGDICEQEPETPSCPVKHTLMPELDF
Target sequence (Q8WTS1 whole entry, looked up): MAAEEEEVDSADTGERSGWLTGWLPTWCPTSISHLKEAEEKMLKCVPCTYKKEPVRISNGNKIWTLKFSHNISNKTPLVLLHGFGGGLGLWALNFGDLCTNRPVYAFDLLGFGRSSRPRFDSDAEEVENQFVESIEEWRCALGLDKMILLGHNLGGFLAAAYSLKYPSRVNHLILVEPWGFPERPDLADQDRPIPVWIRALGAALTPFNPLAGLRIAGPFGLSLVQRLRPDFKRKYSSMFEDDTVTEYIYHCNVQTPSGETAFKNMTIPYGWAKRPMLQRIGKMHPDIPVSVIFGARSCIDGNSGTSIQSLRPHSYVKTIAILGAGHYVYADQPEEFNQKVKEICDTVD
Peg3 prom inh-1 – inhibitors of Peg3 promoter. HeLa PEG-Prom luciferase reporter, luminescence, overnight. inhibition, % at 20 µM. actives 1.7% (n = 360,000);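 active = inhibition of at least 50% at 20 µM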
Mdm2-MdmX inh – disrupts the human Mdm2-MdmX interaction; SaOS-2 split-luciferase Mdm2/MdmX complementation, luminescence; O15151+Q00987; inhibition, % at 8 µM; actives 3% (n = 330,000);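 active = inhibition of at least 50% at 8 µM in the primary screen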
KKLEB tox – reduces viability of KKLEB cystic fibrosis airway cells. KKLEB CF airway cells viability, ATPlite luminescence, overnight; hits give low values; cells stimulated with P. aeruginosa culture filtrate. activity change (cytotoxicity), % at 5 µM. actives 0.36% (n = 360,000). AID 602141;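 active = corrected activity change at or below -50% at 5 µM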
Peg3 prom inh-2 – Peg3 promoter inhibition confirmation; actives 84% (n = 1,300); inhibition, % at 20 µM; AID 602417; HeLa PEG-Prom luciferase reporter, luminescence, overnight; shares compounds with Peg3 prom inh-1;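 active = at 20 µM dose, 40% or more inhibition averaged across four replicates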
An asterisk follows results filed as active; nt = not tested or not shown.

SMILES | HIF-2a inh | CF NFkB inh | ABHD5-PLIN5 inh | Peg3 prom inh-1 | Mdm2-MdmX inh | KKLEB tox | Peg3 prom inh-2
CCC1C(=O)N=C(SCC(=O)Nc2cccc3ccccc23)NC1=O (stereo not drawn) | 2 | -1 | 2 | -11 | -7 | 4 | nt
Cc1csc(NC(=O)c2ccc(N3CCCC3=O)cc2)n1 | 33 | 20 | 3 | 64* | 38 | 1 | 46*
COC(=O)c1nn(-c2ccccc2)c(Cl)c1/C=N/O | 12 | 8 | -8 | 4 | 19 | 4 | nt
N#CCCCc1cn(-c2nc3ccccc3s2)nn1 | -241 | nt | -2 | nt | nt | nt | nt
Cc1ccc(S(=O)(=O)N2CCOCC2)cc1NC(=O)Nc1ccc([N+](=O)[O-])cc1 | 10 | 21 | -2 | 33 | 33 | 7 | nt
COC1=C(Br)C(=O)c2ncccc2C1=O | 72* | -1 | -28 | 100* | nt | 9 | 99*
Cc1ccc(Oc2ccc(NC(=O)Cn3ccsc3=N)cc2)cc1 | 14 | 4 | 16 | 53* | 36 | -6 | 21
O=C(NCCc1ccc(Cl)cc1)C1COc2ccccc2O1 (stereo not drawn) | -31 | 11 | -9 | -17 | -28 | -21 | nt
COc1cc2c(cc1OC)C(SC)=NC1(CCCC1)C2 | 37 | 6 | -5 | 64* | -18 | 0 | -30
N#CCC(=O)N1CC2(CC(c3cccc(NC(=O)COc4ccc(Cl)cc4)c3)=NO2)C[C@@H]1C(N)=O (stereo partly drawn) | 3 | 4 | 7 | -4 | -7 | 7 | nt
COc1ccc(CNC(=O)Nc2nc(C(N)Cc3ccc(F)cc3)cs2)cc1 (stereo not drawn) | 9 | 7 | 3 | 96* | nt | -25 | 98*
CN=c1sc2c(n1C)C(=O)c1ccccc1C2=O | -98 | 82* | -10 | 88* | nt | -67* | 91*
C[C@H]1CN([C@@H](C)CO)C(=O)CCCn2cc(nn2)CO[C@@H]1CN(C)S(=O)(=O)c1cccc(F)c1 | 5 | -21 | 3 | 9 | nt | 15 | nt
C[C@@H](C(=O)OCC(=O)c1ccc(F)c(F)c1)N1C(=O)C2CCCCC2C1=O (stereo partly drawn) | 4 | 6 | 6 | -68 | 13 | -4 | nt
O=C(C(=O)N(Cc1ccccc1)Cc1ccccc1)c1c(-c2ccccc2)[nH]c2ccccc12 | -23 | 94* | -7 | 64* | nt | -81* | 68*
CN(C(=O)COC(=O)/C=C/c1cccc([N+](=O)[O-])c1)C1CCS(=O)(=O)C1 (stereo not drawn) | 40 | 9 | -1 | 51* | 40 | -4 | 62*
O=S(=O)(Nc1cccc(-c2ccc3nncn3n2)c1)c1cccc(F)c1 | 9 | 6 | -9 | 3 | 9 | -2 | nt
COC1=CC(=O)c2c(ccc3ncnc(N)c23)C1=O | 91* | 82* | 55* | 93* | nt | -90* | 99*
O=C(Nc1ccc2c(c1)OCO2)c1ccc2nc([C@@H]3O[C@H](CO)[C@H](O)[C@H](O)[C@H]3O)[nH]c2c1 | 12 | -22 | 4 | 4 | nt | -2 | nt
C=CCn1c(=NC(=O)c2ccc(S(=O)(=O)N3CCc4ccccc4C3)cc2)sc2cc(S(N)(=O)=O)ccc21 | 27 | 22 | -8 | 72* | 14 | -14 | 8
CC(=O)N1CCOCC1c1cc(C(=O)Nc2ccccc2)no1 (stereo not drawn) | -45 | -26 | -1 | -25 | nt | 9 | nt
O=C(C[C@H]1C[C@H](C(=O)N2CCOCC2)[C@@]2(CCC3CCCC3)c3[nH]c4ccc(Cl)cc4c3CCN2C1=O)NCCN1CCOCC1 | -17 | 16 | -5 | 50* | 37 | 0 | 8
C=CCn1c(SCC(=O)c2[nH]c(C)c(C(=O)OCC)c2C)nc2scc(-c3ccc(OC)c(OC)c3)c2c1=O | 9 | 56* | -3 | 86* | nt | -42 | 11
CCOc1cc(CNc2ccccc2)cc(Br)c1OCC(=O)NC(C)(C)C | 4 | -6 | -9 | 14 | 28 | 0 | nt
O=C(NC1CCCC1)c1nc(-c2c(F)cccc2F)oc1-c1ccccc1 | -39 | nt | -1 | nt | nt | nt | nt
